Some test systems named below: DU-145 prostate; K-562 leukemia; MALME-3M melanoma; MDA-MB-231 breast; RXF 393 renal; SF-268 CNS; SF-295 CNS; SF-539 CNS; UACC-257 melanoma; M14 melanoma.
Holding throughout (test): NCI-60 one-dose screen, 48 h (100 = growth as untreated, 0 = no growth, -100 = all killed)
Common to all, as to settings: 10 µM unless noted

The panel holds about 83,000 compounds, 20% with a hit somewhere; the sample as a whole holds those more often.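 In brief: 96-well plates, 48 h treatment, single concentration, percent growth endpoint.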 Values without a mark were called inactive. The source made the active and inactive calls. Rule for the calls: active = growth percent below 10; inactive = the rest.

Take `C[C@@H](Nc1c(C#N)cnc2ccc(-c3cnc4[nH]ncc4c3)cc12)c1ccccc1`: the growth with DU-145 prostate was 12.3%; with K-562 leukemia, 22.4%; with MALME-3M melanoma, -2.53% (active); in the test with MDA-MB-231 breast, 9.96% (active); in the test with RXF 393 renal it was -15.1% (active); in the test with SF-268 CNS, 25.7%. The growth is -0.0923% (active) in the test on SF-295 CNS, 7.78% (active) in the test with SF-539 CNS, 32.5% in the test on UACC-257 melanoma and 29.9% with M14 melanoma.
For `COc1ccc(/C=C/c2nc3ccccc3n3c(-c4cccc([N+](=O)[O-])c4)nnc23)cc1`, the growth was -18% (active) in the test with DU-145 prostate; 5.5% (active) in the test with K-562 leukemia; -69.7% (active) with MALME-3M melanoma; 1.23% (active) with MDA-MB-231 breast; -85.2% (active) in the test with RXF 393 renal; -16.4% (active) with SF-268 CNS. The growth in the test on SF-295 CNS is 12.4%; in the test on SF-539 CNS, -86.5% (active); with UACC-257 melanoma, -48.9% (active); in the test on M14 melanoma it was -77.4% (active).
For the compound `Nc1nnc(CS(=O)(=O)c2ccccc2)s1`, the growth was 113% in the test with DU-145 prostate; 98.9% in the test on K-562 leukemia; 94.1% in the test on MALME-3M melanoma; 102% in the test on MDA-MB-231 breast; 172% in the test with RXF 393 renal; 105% in the test on SF-268 CNS. The growth in the test with SF-295 CNS is 99.2%; with SF-539 CNS, 101%; with UACC-257 melanoma, 97.1%; in the test with M14 melanoma, 97.3%.
As to `O=C(Nc1nc2ccccc2s1)Nc1ccccc1Cl`, the growth with DU-145 prostate was 99.9%; with K-562 leukemia, 86.2%; in the test on MALME-3M melanoma, 79.7%; in the test with MDA-MB-231 breast, 51.9%; with RXF 393 renal it was 73.8%; in the test with SF-268 CNS, 77.3%. The growth in the test on SF-295 CNS is 45%; with SF-539 CNS, 51%; in the test with UACC-257 melanoma, 98.8%; in the test on M14 melanoma it was 93.7%.
On to `O=C(N/N=C/c1ccc(Cl)o1)c1[nH]c2ccc(Br)cc2c1-c1ccccc1`, for which the growth with DU-145 prostate was -49.1% (active); with K-562 leukemia it was 8.31% (active); in the test with MALME-3M melanoma, 2.82% (active); with MDA-MB-231 breast it was -69.9% (active); in the test on RXF 393 renal it was -62.6% (active); in the test on SF-268 CNS it was 3.21% (active). Also, the growth with SF-295 CNS was -19.3% (active); in the test on SF-539 CNS, -97.2% (active); in the test with UACC-257 melanoma it was 17%; with M14 melanoma, -3.48% (active).
For `CNS(=O)(=O)N1CCc2c(Br)c3c(c(OC)c2C1CCc1ccccc1)OCO3` (stereo not given), the growth is 12.1% with DU-145 prostate; 13.1% with K-562 leukemia; -65% (active) with MALME-3M melanoma; -62.8% (active) in the test with MDA-MB-231 breast; -59.7% (active) in the test on RXF 393 renal; -12% (active) with SF-268 CNS. The growth in the test on SF-295 CNS was -75.3% (active); with SF-539 CNS, -86.5% (active); in the test on UACC-257 melanoma, -24.5% (active); in the test on M14 melanoma it was -9.58% (active).
As to `C/C(=N\Nc1ccc(S(N)(=O)=O)cc1)c1cnn(-c2cc(=O)[nH]c3ccc(Br)cc23)c1C`, the growth in the test on DU-145 prostate is 77.9%; in the test on K-562 leukemia, 35%; in the test on MALME-3M melanoma, 21.7%; in the test on MDA-MB-231 breast, 31.4%; in the test on RXF 393 renal it was 68.6%; with SF-268 CNS, 57.3%. In addition, the growth was 91.9% with SF-295 CNS, 41.6% in the test with SF-539 CNS, 66.3% in the test with UACC-257 melanoma and 73% with M14 melanoma.
Regarding `COc1cc(/C=C/C(=O)c2cnn(-c3cc(=O)[nH]c4ccccc34)c2C)cc(OC)c1OC`, the growth with DU-145 prostate was 24.9%; in the test on K-562 leukemia, 3.19% (active); with MALME-3M melanoma it was 38.2%; with MDA-MB-231 breast, 5.84% (active); with RXF 393 renal, -6.88% (active); with SF-268 CNS, 32.2%. The growth was 14.5% in the test with SF-295 CNS, -48% (active) in the test on SF-539 CNS, 43.3% in the test with UACC-257 melanoma and 19.5% with M14 melanoma.
`CC1=C(C(=O)Nc2ccccc2)C(c2cccc(Cl)c2Cl)n2c(nc3ccccc32)N1` (stereo not given): the growth was 71.1% in the test on DU-145 prostate; 26.5% with K-562 leukemia; 71.4% with MALME-3M melanoma; 71.4% with MDA-MB-231 breast; 34.5% in the test on RXF 393 renal; 42.5% in the test on SF-268 CNS. Moreover, the growth with SF-295 CNS was 47.1%; with SF-539 CNS it was 71.4%; in the test on UACC-257 melanoma, 60.8%; in the test with M14 melanoma, 48.8%.
As to `FC(F)(F)CN1CCN(CCn2c(C(F)(F)F)cc3c(Cl)ncnc32)CC1`, the growth was 30.9% with DU-145 prostate; -20.3% (active) with K-562 leukemia; 77.3% in the test with MALME-3M melanoma; -35.6% (active) with MDA-MB-231 breast; 59.7% with RXF 393 renal; -18.5% (active) in the test on SF-268 CNS. In addition, the growth was 67.1% in the test on SF-295 CNS, 66.6% in the test on SF-539 CNS, 45.7% with UACC-257 melanoma and -66.7% (active) in the test with M14 melanoma.
As to `COc1ccc(/C=C/C(=O)c2ccc(OC)c(S(N)(=O)=O)c2)c(C(F)(F)F)c1`, the growth in the test on DU-145 prostate is 16.4%; with K-562 leukemia, 7% (active); in the test on MALME-3M melanoma, 17.8%; in the test on MDA-MB-231 breast, 5.46% (active); in the test on RXF 393 renal it was 16.4%; in the test with SF-268 CNS, 15.5%. Besides, the growth in the test on SF-295 CNS is 37.5%; with SF-539 CNS, -84.9% (active); with UACC-257 melanoma, 62.3%; with M14 melanoma it was -48.5% (active).
As for `COc1ccc(Nc2ncnc3sc4c(c23)CCN(Cc2ccccc2)C4)cc1`, the growth is 94.3% in the test on DU-145 prostate; 45.3% in the test with K-562 leukemia; 107% with MALME-3M melanoma; 87.5% with MDA-MB-231 breast; 74.6% in the test with RXF 393 renal; 66.1% in the test on SF-268 CNS. The growth is 67.6% in the test on SF-295 CNS, 91.3% in the test on SF-539 CNS, 94.6% with UACC-257 melanoma and 81.1% in the test on M14 melanoma.
For `O=C(CSc1nc2sc3c(c2c(=O)n1-c1ccc(Cl)cc1)CCCC3)NNC(=O)c1ccc(F)cc1`, the growth is 109% with DU-145 prostate; 72.3% in the test with K-562 leukemia; 80.5% in the test on MALME-3M melanoma; 28.8% in the test with MDA-MB-231 breast; 89.7% in the test with RXF 393 renal; 95.9% in the test on SF-268 CNS. The growth is 90.4% with SF-295 CNS, -28.4% (active) with SF-539 CNS, 106% in the test on UACC-257 melanoma and 80.6% in the test on M14 melanoma.

These data come from PubChem BioAssay (NCI).
